# Laboratory results published in the supplement of paper PMC9694430.
# Assays:
# Test in all cases: thermal shift delta Tm vs DMSO control; higher = stronger stabilization (binding)
# Settings in all cases: 12.5 µM; protein concentration 2 µM
# [1] = test system: LOC_OS01G01410-cb001
# Outline: (§1)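 Thermal shift values come from differential scanning fluorimetry on purified rice kinase domains made in E. coli, with melting temperatures obtained from Boltzmann fits. Samples of 19.5 μl held 2 μM kinase, 100 mM potassium phosphate pH 7.5, 150 mM NaCl, 10% glycerol, 5 × SYPRO Orange and compound in DMSO, and were heated from 25°C to 95°C at 0.05°C/s. Each shift is a triplicate mean relative to the DMSO-only protein sample.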
# [2] = test system: LOC_OS01G02750-cb003
# Outline: as §1
# [3] = test system: LOC_OS01G10900-cb004
# Outline: as §1
# [4] = test system: LOC_OS01G13800-cb001
# Outline: as §1
# [5] = test system: LOC_OS01G14860-cb001
# Outline: as §1
# [6] = test system: LOC_OS01G21960-cb002
# Outline: as §1
# [7] = test system: LOC_OS01G39600-cb002
# Outline: as §1
# [8] = test system: LOC_OS01G48390-cb002
# Outline: as §1
# [9] = test system: LOC_OS01G51400-cb002
# Outline: as §1
# [10] = test system: T1, LOC_OS01G52050-cb004
# T1 sequence (whole entry): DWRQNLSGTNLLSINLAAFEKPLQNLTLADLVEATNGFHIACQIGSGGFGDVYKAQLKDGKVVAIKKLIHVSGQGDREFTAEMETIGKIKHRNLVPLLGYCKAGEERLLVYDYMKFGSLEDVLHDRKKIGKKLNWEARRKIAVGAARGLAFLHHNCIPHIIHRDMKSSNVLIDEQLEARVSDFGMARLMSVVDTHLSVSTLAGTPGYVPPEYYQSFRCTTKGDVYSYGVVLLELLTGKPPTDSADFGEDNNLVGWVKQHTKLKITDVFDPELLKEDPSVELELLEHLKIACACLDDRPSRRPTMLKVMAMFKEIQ
# Outline: as §1
# [11] = test system: LOC_OS01G57100-cb003
# Outline: as §1
# [12] = test system: LOC_OS01G60330-cb001
# Outline: as §1
# [13] = test system: LOC_OS01G60700-cb002
# Outline: as §1
# [14] = test system: LOC_OS01G63280-cb003
# Outline: as §1
# [15] = test system: LOC_OS01G67340-cb003
# Outline: as §1
# [16] = test system: LOC_OS01G70970-cb002
# Outline: as §1
# [17] = test system: LOC_OS02G07810-cb001
# Outline: as §1
# [18] = test system: LOC_OS02G08530-cb003
# Outline: as §1
# [19] = test system: LOC_OS02G14120-cb001
# Outline: as §1
# [20] = test system: LOC_OS02G17970-cb001
# Outline: as §1
# 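Also: purified Escherichia coli-expressed rice kinase domain construct.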
Compound,thermal shift delta Tm [1] [°C],thermal shift delta Tm [2] [°C],thermal shift delta Tm [3] [°C],thermal shift delta Tm [4] [°C],thermal shift delta Tm [5] [°C],thermal shift delta Tm [6] [°C],thermal shift delta Tm [7] [°C],thermal shift delta Tm [8] [°C],thermal shift delta Tm [9] [°C],thermal shift delta Tm [10] [°C],thermal shift delta Tm [11] [°C],thermal shift delta Tm [12] [°C],thermal shift delta Tm [13] [°C],thermal shift delta Tm [14] [°C],thermal shift delta Tm [15] [°C],thermal shift delta Tm [16] [°C],thermal shift delta Tm [17] [°C],thermal shift delta Tm [18] [°C],thermal shift delta Tm [19] [°C],thermal shift delta Tm [20] [°C]
CC(C)(C)NS(=O)(=O)c1cncc(-c2cc(F)c3nc(N)nn3c2)c1,0.2,0.93,0.04,0.1,0.32,0.56,0.65,0.32,0.36,0.57,1.55,0.87,1.82,0.83,0.93,0.9,1.06,0.86,-0.33,2.29
Cc1cc(NC(=O)c2cccc(NC(=O)/C=C/CN(C)C)c2)ccc1Nc1nccc(-c2cccnc2)n1,1.77,1.69,4.22,0.46,1.25,1.6,6.45,1.99,0.73,0.75,1.86,0.94,1.77,0.92,0.69,1.62,1.46,1.8,0.95,1.45
"Cc1cc(Nc2cc(N3CCN(C)CC3)nc(Sc3ccc(NC(=O)C4CC4)cc3)n2)n[nH]1 [Tozasertib (VX-680, MK-0457)]",6.12,6.08,2.83,0.07,1.86,1.49,10.2,3.05,0.88,1.66,1.29,3.67,1.21,0.58,1.87,2.62,0.91,2.4,7.67,0.93
C[C@@H]1COCCN1c1cc(C2([S@](C)(=N)=O)CC2)nc(-c2cc[nH]c3nccc2-3)n1,0.28,0.13,-0.04,0.31,-0.19,-0.02,-0.99,-0.04,-0.01,-0.09,0.97,0.61,0.22,-0.13,0.47,0.14,0.56,0.49,0.92,0.47
Cc1cn(-c2cc(NC(=O)c3ccc(C)c(Nc4nccc(-c5cnccn5)n4)c3)cc(C(F)(F)F)c2)cn1 [Radotinib],0.24,1.63,2.41,0.87,0.52,0.96,-0.12,0.73,0.16,0.51,1.49,1.07,1.39,0.63,0.48,0.3,1.04,0.67,1.36,1.82
